87 compounds from PubChem BioAssay AID651815 (National Center for Advancing Translational Sciences (NCATS), 2012) can be followed below.

The campaign covered roughly 2,100 compounds. About 1,100 (52%) were called active. Inconclusive results (about 29%) are left out. So high a share suggests a set chosen from earlier hits. Some of the results follow. Values without a mark were called inactive. Calls come from the whole dose curve; as a rule, active = well fitted inhibition curve with a large enough effect; inconclusive = small, poorly fitted or top-dose-only effect; inactive = no such curve, though single readings can be large or run the other way.
% is set by controls: 0 for no effect and ±100 for the full control effect; potency is the fitted concentration of half-maximal effect.

Chain of DNA dC->dU-editing enzyme APOBEC-3F (Homo sapiens) (Q8IUX4 whole entry, looked up): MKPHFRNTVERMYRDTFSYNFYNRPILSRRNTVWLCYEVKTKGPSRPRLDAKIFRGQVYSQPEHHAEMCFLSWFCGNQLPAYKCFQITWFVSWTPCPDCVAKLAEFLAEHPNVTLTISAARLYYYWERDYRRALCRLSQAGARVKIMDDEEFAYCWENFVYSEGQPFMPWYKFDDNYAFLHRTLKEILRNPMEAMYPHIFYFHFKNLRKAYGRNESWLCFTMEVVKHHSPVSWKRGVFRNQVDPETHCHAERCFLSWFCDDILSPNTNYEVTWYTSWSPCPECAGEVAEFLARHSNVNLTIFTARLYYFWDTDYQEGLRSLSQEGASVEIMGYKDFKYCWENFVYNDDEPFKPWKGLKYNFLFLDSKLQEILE

The assay addresses DNA dC->dU-editing enzyme APOBEC-3F (Homo sapiens) (UniProt Q8IUX4). Nature of the assay: qHTS for inhibitors of Vif-A3F interactions: Cherry picks counterscreen. Note: nearly all actives have a fitted effect of over 65% in size. The following applies: HeLa A3F-eYFP/Vif cells, eYFP fluorescence, 24 h; series mostly up to 46.1 µM; activity, negative = inhibitor: at the top concentration. In outline: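 HeLa cells stably expressing A3F-eYFP and Vif, cultured overnight, then treated 24 h at 37 degrees C with compounds at several concentrations; yellow fluorescence (488 nm Ex/500-530 nm Em) imaged on Acumen; MG132 positive control.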
(In general: Quantitative high-throughput screening tests each substance at several concentrations.)
In the case of `CCCN(CCC)c1ccc(/C=C/c2ccnc3ccccc23)cc1`, the Potency is 20.6 µM (active). In the case of `O=C1CC(c2cc(Br)ccc2F)c2cc3c(cc2N1)CCC3` (configuration not stated), the Potency was 1.12 µM (active). For `COc1ccc(-n2c(O)c(/C=N/NS(=O)(=O)c3ccc(C)cc3)c3ccccc3c2=O)cc1OC`, the Potency was 18.4 µM (active).

Regarding `CCCN1CCc2c(sc(NC(=O)c3ccc(S(=O)(=O)N(C)c4ccccc4)cc3)c2C(N)=O)C1`, the Potency is 23.1 µM (active).

As for `COc1cc(-c2noc(C)c2C#Cc2ccc(N)cc2)cc(OC)c1OC`, the Potency was 0.994 µM (active). On the same count and under the same terms, the same measure for `Nc1c(C(=O)N/N=C/c2cccnc2)oc2nc(-c3ccccc3)cc(-c3ccco3)c12`: 4.11 µM (active); for `COc1ccccc1-c1noc(-c2ccc(NCc3ccco3)c([N+](=O)[O-])c2)n1`: 18.4 µM (active); for `Cc1ccc(NC(=O)C(=Cc2ccc(C(=O)O)cc2)C(=O)Nc2ccc(C)cc2C)c(C)c1`: 3.53 µM (active). Take `O=C(N/N=C/c1c(O)n(-c2ccc(Cl)cn2)c(=O)c2ccccc12)c1ccncc1`: the “activity, negative = inhibitor” value is -29.3%.

With `Cc1ccc(C2=NN(S(=O)(=O)c3ccccc3)C(c3ccccc3O)C2)cc1` (configuration not stated), the Potency was 18.4 µM (active).

Take `COc1cc(C2c3cc4c(cc3C(OC3OC5COC(c6cccs6)OC5C(O)C3O)C3COC(=O)C23)OCO4)cc(OC)c1O` (configuration not stated): the Potency was 11.2 µM (active). The same measure, in the same setting: the same measure for `CCn1c(SCC(=O)N/N=C/c2ccc(C)s2)nc2ccccc21`: 4.98 µM (active).

On to `CN(C)c1ccc(/C=C/c2nc3ccccc3c(=O)n2CCO)cc1`, for which the Potency was 23.1 µM (active). `CS(=O)(=O)N1N=C(c2ccccc2)CC1c1ccc2c(c1)OCO2` (configuration not stated): the Potency was 14 µM (active). `COc1cc(/C=C2\C(=N)N3N=C(S(C)(=O)=O)SC3=NC2=O)ccc1OC(=O)c1ccco1`: the “activity, negative = inhibitor” value was 29.8%. On to `COc1cc(/C=C2\SC(=S)N(NC(=O)c3ccccc3OC)C2=O)ccc1O`, for which the “activity, negative = inhibitor” value was -11.7%.

`COc1ccc2[nH]c(C(=O)N/N=C/c3ccc(OC)c(O)c3)cc2c1`: the Potency was 3.14 µM (active). As to `COc1ccccc1C(=O)N1CCN(c2cccc(Cl)c2)CC1`, the Potency was 1.25 µM (active). Still for that read-out and setting: for `Cn1ncc(N=Cc2c(O)ccc3ccccc23)c1C(=O)Nc1cccc(Cl)c1` the value was 14.6 µM (active); for `CN(C)c1ccc(/C=C/c2cnnc3ccccc23)cc1`, 20.6 µM (active).

In the case of `CCOC(=O)C(C)Oc1cccc2c(=O)n(CC(=O)NCc3ccco3)ccc12` (configuration not stated), the Potency was 3.14 µM (active).

With `CS(=O)(=O)Nc1ccc(C2=NN(S(C)(=O)=O)C(c3ccc4nccnc4c3)C2)cc1` (configuration not stated), the “activity, negative = inhibitor” value is 5.25%. For `Oc1sc(C=Nc2ccccc2)c2ccccc12`, the Potency is 23.1 µM (active). As for `Cc1cc(NC(=O)Nc2nnc(N(C)Cc3ccccc3)s2)ccc1Br`, the “activity, negative = inhibitor” value was 0.433%. `COc1cc(-c2cnc3c(NC(C)=O)cc(-c4ccccc4CN(C)C)cn23)cc(OC)c1OC`: the Potency was 12.5 µM (active).

Consider `O=C(N/N=C\C=C\c1ccc([N+](=O)[O-])o1)c1cccs1`, for which the Potency is 15.8 µM (active). Still for that read-out and setting: the same measure for `COc1ccccc1NC(=O)c1sc2ncn(CC(=O)Nc3ccccc3)c(=O)c2c1C`: 20.6 µM (active); for `CCNc1ccc(Br)cc(C(=O)/C=C/c2ccc3c(c2)OCO3)c1=O`: 18.4 µM (active). With `COc1ccc2oc(=N)c(C(=O)Nc3ccc(F)cc3)cc2c1`, the Potency was 7.31 µM (active). For the compound `COCCNC(=S)NN=C1CCCCCC1`, the “activity, negative = inhibitor” value was 0.562%.

`Cc1cccc2cc3c(N)c(C(=O)N4CCCc5ccccc54)sc3nc12`: the Potency is 20.6 µM (active). Take `CCS(=O)(=O)c1nn2c(N)c(/C=C3/C=CC(=O)C(OC)=C3)c(=O)nc2s1`: the “activity, negative = inhibitor” value was 47.2%.

With `CCOc1ccc(NC(=O)/C(C#N)=C/c2ccc(N3CCCC3)c(C)c2)cc1`, the Potency is 5.8 µM (active). In the case of `Cn1c(=O)[nH]c(=O)c2c1nc(Br)n2Cc1cccc(Br)c1`, the Potency was 9.94 µM (active). Take `O=c1[nH]c2ccccc2nc1/C=C(\O)c1cccs1`: the Potency was 16.4 µM (active). Same read-out and setting: the same measure for `CCOc1ccc(C(=O)COC(=O)Cc2n[nH]c(=O)c3ccccc23)cc1`: 4.44 µM (active). As to `O=C(c1ccccc1F)n1c2c(c3ccccc31)CCCC2`, the Potency is 11.2 µM (active).

In the case of `COC(=O)/C(=C\Nc1ccc(Cl)cc1Cl)NC(=O)c1ccc(OC)cc1`, the Potency is 3.96 µM (active). On the same count and under the same terms, for `COc1ccc(NC(=O)c2sc3nc4c(cc3c2N)CN(Cc2ccccc2)CC4)c(OC)c1` the value was 18.4 µM (active).

In the case of `CCOC(=O)Cc1ccc(Nc2nc3cc(-c4sccc4C)sc3c(=O)n2C)cc1`, the Potency was 3.96 µM (active). For `CN(C)c1ccc(/C=C/c2ccnc3c(Cl)ccc(Cl)c23)cc1`, the Potency is 5.17 µM (active). For the compound `C=CCN1C(=O)/C(=C2/Sc3ccc(OC)cc3N2CC)SC1=S`, the Potency is 13 µM (active).

Regarding `Cc1ccc(C(=O)NCCn2c(N)c(C#N)c3nc4ccccc4nc32)cc1`, the Potency is 18.4 µM (active). As to `Fc1ccc(COc2ccc3ccccc3c2CNc2nn[nH]n2)cc1`, the Potency is 19.8 µM (active).

Take `Cc1c(C(=O)Nc2ccc(C(C)C)cc2)sc2nc3n(c(=O)c12)CCC3`: the “activity, negative = inhibitor” value was -7.16%. For the compound `CCc1ccc2nc(SCC(=O)Nc3ccccc3N3CCOCC3)c(C#N)cc2c1`, the Potency is 2.59 µM (active). Regarding `O=C(NC(=S)Nc1c(Cl)cc(Cl)cc1Cl)c1ccccc1`, the “activity, negative = inhibitor” value was 0.68%.

As to `Cc1ccc(C(=O)CSC2=C(C#N)C(c3ccco3)C3=C(CCCC3=O)N2)cc1` (configuration not stated), the Potency is 9.94 µM (active). Same read-out and setting: for `Cc1cccc2cc3c(N)c(C(=O)Nc4ccc(N5CCOCC5)cc4)sc3nc12` the value was 12.5 µM (active); for `Cc1cccc(Cn2c(=O)n(CCCC(=O)NCc3ccco3)c(=O)c3ccccc32)c1`, 8.86 µM (active). Same read-out and setting: for `Cc1ccc(/C=N/NC(=O)c2cc(C)oc2C)cc1` the value was 7.04 µM (active); for `COc1ccc(C(=O)N/N=C/c2ccccc2OC(=O)c2ccccc2)cc1`, 3.96 µM (active); for `Cc1ccc(/C=N/NC(=O)CCCOc2ccc(Cl)cc2Cl)cc1`, 4.98 µM (active).

For the compound `NNC(=O)c1oc2nc(-c3ccccc3)cc(-c3ccco3)c2c1N`, the Potency was 16.4 µM (active). Same read-out and setting: for `Cn1c(N)c(-c2ccccc2)c2ccc([N+](=O)[O-])cc2c1=O` the value was 14 µM (active); for `CC(=O)Nc1cccc(-c2ccnc3c2CC(C(=O)Nc2ccc4c(c2)OCO4)O3)c1` (configuration not stated), 4.44 µM (active); for `CC(/C=N/NC(=O)c1cccc(F)c1)=C\c1ccccc1`, 12.5 µM (active). The same measure, in the same setting: the same measure for `CCc1ccc(NC(=O)/C(C#N)=C/c2cc3ccc(C)cc3nc2N2CCOCC2)cc1`: 23.1 µM (active). As to `CN1C(=O)N(C)c2ccc(C=O)c3cccc1c23`, the “activity, negative = inhibitor” value is 14.9%. With `Cc1cc(/C=N/NC(=O)c2cc3ccccc3o2)c(C)n1C`, the “activity, negative = inhibitor” value was -21.4% [at 36.9 µM].

`CS(=O)(=O)N(CC(=O)N1CCN(Cc2ccccc2)CC1)c1ccccc1F`: the “activity, negative = inhibitor” value was -1.61%.

For `O=[N+]([O-])c1ccc(N/N=C/c2c[nH]c3ccccc23)c(S(=O)(=O)Nc2ccc(Cl)cc2)c1`, the Potency was 18.4 µM (active). Turning to `O=C(O)CSc1c2ccccc2cc2ccccc12`, the “activity, negative = inhibitor” value was -5.3% [at 36.9 µM]. Regarding `COc1cc(/C=C(\C#N)c2nc3ccc(C)cc3[nH]2)ccc1OC(C)C`, the Potency is 20.6 µM (active). On to `CCOC(=O)C(=Cc1ccc(-n2cncn2)cc1)C(=O)OCC`, for which the Potency is 7.9 µM (active). Still for that read-out and setting: the same measure for `COc1ccc(C(=O)C[n+]2cc(Br)cc3ccccc32)cc1`: 16.4 µM (active); for `Cc1ccc2ccc3cc(C(=O)Nc4ccc(C)c(F)c4)nc3c2[nH]1`: 18.4 µM (active); for `Cc1ccc2nsnc2c1NC(=O)c1ccc(-c2cc(Cl)ccc2Cl)o1`: 14 µM (active). Turning to `COc1ccc(C(=O)C(C)[n+]2ccc(C)c3ccccc32)cc1[N+](=O)[O-]` (configuration not stated), the “activity, negative = inhibitor” value is 0.317% [at 36.9 µM]. Consider `NN=C1c2ccccc2C(=O)C1C(=O)C(c1ccccc1)c1ccccc1` (configuration not stated), for which the Potency was 12.5 µM (active).

As for `CCCCOc1ccc(-c2cc(C(F)(F)F)c(C#N)c(SCC(=O)O)n2)cc1`, the Potency is 18.4 µM (active). With `COC(=O)Nc1ccc(S(=O)(=O)N2CCCc3ccccc32)cc1`, the Potency was 5.59 µM (active). As to `CCOC(=O)C1=C(Cc2ccc(F)cc2)C(=O)c2ccccc2C1=O`, the Potency was 16.4 µM (active). On the same count and under the same terms, for `Nc1c(C(=O)c2ccccc2)sc2nsc(SCCN3CCCC3)c12` the value was 14 µM (active). `COc1ccc2o/c(=N/NC(=O)c3cccs3)c(C(N)=O)cc2c1`: the Potency was 7.04 µM (active). For the compound `CCc1nc(Nc2ccc3nccnc3c2)c2oc3ccccc3c2n1`, the Potency is 23.1 µM (active).

As for `O=C(Cc1nc2ccccc2[nH]c1=O)c1ccc(Cl)cc1`, the Potency is 8.2 µM (active). `CCOC(=O)CCc1ccc(NC(=O)/C=C/c2ccc([N+](=O)[O-])o2)cc1`: the Potency was 20.6 µM (active). Turning to `O=C(NC(=S)N1CCN(c2ccccn2)CC1)c1ccccc1`, the “activity, negative = inhibitor” value is 12.7%. On the same count and under the same terms, the same measure for `COc1ccc(COn2c(=O)c(C)[n+]([O-])c3ccccc32)cc1OC`: -14.5% [at 36.9 µM].

Take `COc1cc(C2Nc3ccc4ncccc4c3C3=C2C(=O)CCC3)cc(OC)c1O` (configuration not stated): the Potency is 15.8 µM (active). Still for that read-out and setting: for `COc1ccc(NC(=S)NN(C)C(=S)Nc2ccc(OC)cc2)cc1` the value was 3.14 µM (active); for `CC1CCN(c2ccc3c(c2)S(=O)(=O)c2cccc(C(=O)NCc4cccc(F)c4)c2C3=O)CC1`, 14 µM (active).

As to `Cc1cc(C)c2nc(SCC(=O)N3CC(=O)Nc4ccccc43)c(C#N)cc2c1`, the Potency was 3.14 µM (active). In the case of `COc1ccc(NC(=S)Nc2ncccc2C)c(OC)c1`, the “activity, negative = inhibitor” value is -8.96% [at 36.9 µM]. As for `O=C(Nc1ccc(N2CCOCC2)cc1)c1cccc2ccccc12`, the Potency was 15.8 µM (active). Still for that read-out and setting: for `O=C(Cc1ccccc1)N/N=C/c1ccc(-c2ccc([N+](=O)[O-])cc2)o1` the value was 15.8 µM (active).
